Marburg entry inh: inhibitors of Marburg virus binding or cell entry | Potency, µM (doses to about 37.8 µM), actives largely listed as inhibitors | Marburg virus pseudotyped entry inhibition, cell reporter | hit rate 1.8% among 300,000; calls by dose curve; tested in HEK293 cells
Vaccinia Venus: inhibitors of vaccinia virus (Venus reporter). Vaccinia virus Venus reporter expression, fluorescence. Potency, µM (titrated, usually from 36.5 µM), most hits filed as inhibitors. hit rate 0.46% among 330,000. AID 720580; calls by dose curve; tested in A549 cells; note: nearly all actives have a fitted effect of over 30% in size
Lassa entry inh: blocks Lassa virus binding to or entry into cells; Lassa virus pseudotype entry inhibition, cell reporter; Potency, µM (highest dose often 37.9 µM), hits mostly inhibitors; hit rate 1.2% among 300,000; AID 540256; calls by dose curve; tested in HEK293 cells; note: nearly all actives have a fitted effect of over 50% in size
CHX counter: counter-screen hit for Shiga toxin inhibitors, cycloheximide. cell reporter, cycloheximide protein synthesis inhibition counterscreen. max response, %. hit rate 12% among 300,000; in the data active = max response mostly above about 13%, no sharp cut-off; inactive = mostly below about 14%; note: read at 38.3 µM for the half of the compounds with a filed dose
VACV mCherry inh: vaccinia inhibition (mCherry reporter); Vaccinia virus mCherry reporter infection, fluorescence; Potency, µM (top dose mostly 36.5 µM), usual class: inhibitors; hit rate 0.63% among 310,000; AID 720579; calls by dose curve; tested in A549 cells; note: nearly all actives have a fitted effect of over 35% in size
Shiga inhibitor: Shiga toxin inhibition; inhibition, % at 38.7 µM; hit rate 9.2% among 290,000; AID 2315; Vero cells, Shiga toxin protein synthesis inhibition reporter; in the data active = inhibition mostly above about 28%, no sharp cut-off; inactive = mostly below about 43%
A number is an active result; . = inactive; ? = inconclusive; / = not tested or not shown. Shown is part of a subset that was picked to be rich in hits.

SMILES	Marburg entry inh	Vaccinia Venus	Lassa entry inh	CHX counter	VACV mCherry inh	Shiga inhibitor
Cc1ccc(C)c(N2CCN(c3nc4ccccc4c(=O)n3-c3ccccc3)CC2)c1	.	.	.	/	.	/
Cc1nc(-c2ccc(S(=O)(=O)N(C)Cc3ccccc3)cc2)co1	/	.	.	/	.	/
Cc1ccc(C)c(NC(=O)CSc2nnc(-c3n[nH]c4ccccc34)o2)c1	?	.	.	.	.	.
CC(=O)Nc1ccc(CNc2nc3cc(-c4ccccc4C)sc3c(=O)n2C)cc1	/	.	/	/	.	/
CC1=NN(C(N)=S)C(=O)C1N=Nc1c(Cl)cc([N+](=O)[O-])cc1Cl (stereo unspecified)	/	/	/	18.0	/	27.4
O=C(Nc1ccc2c(c1)C(=O)OC2)c1ccc(Cl)cc1Cl	.	.	.	.	.	.
COc1ccc(-n2cc(CNCCc3cnc[nH]3)c(-c3cccc(F)c3)n2)cc1	.	.	?	40.7	?	.
Cc1ccc(-c2cnc(C(O)c3ccc(C)cc3)[nH]2)cc1 (stereo unspecified)	/	.	/	/	.	/
COc1ccccc1NC(=O)N1CCC(CN2CCc3ccccc3C2)CC1	/	.	.	/	.	/
COc1cccc(Nc2ncnc3sc(C)cc23)c1	/	/	/	41.3	/	74.6
COC(=O)c1ccc(N=NN2CCCCC2)cc1	?	.	.	37.7	.	126.6
COc1ccccc1C(=O)Nc1ccccc1OCc1cc(=O)n2c(C)csc2n1	.	.	.	/	.	/
O=C(Nc1ccc(N2CCCCC2)cc1)c1cncc(Br)c1	?	.	.	.	.	141
O=C(COC(=O)c1ccc(S(=O)(=O)NCc2ccco2)cc1)Nc1ccccc1OC(F)F	.	.	.	67	.	74
C=CC(C)(C)c1c(O)c(CC=C(C)C)c(O)c2c(=O)c3ccc(O)c(O)c3oc12	/	?	/	/	8.91µM	/
O=C(COC(=O)C1CC2C=CC1C2)Nc1ccccc1F (stereo unspecified)	.	.	.	38.3	.	71.9
CCn1cc(C(=O)NCCCOC)c(=O)c2cc(S(=O)(=O)N3CCc4ccccc4C3)ccc21	.	.	.	/	.	/
CCN(CC)CCNC(=O)c1cc2c(-c3ccc(Cl)cc3)nn(C)c2s1	/	?	/	.	?	.
CCOC(=O)C1=C(NC(=S)NC(=O)c2ccccc2)c2ccccc2CC12CCCC2	3.7µM	.	2.6µM	.	?	.
CCOc1ccc(-c2cc(C(=O)N/N=C/c3cccnc3)c3ccccc3n2)cc1	?	.	?	26	?	62
COc1ccc(C(=O)Nc2cccc(-c3cn4ccsc4n3)c2)c(OC)c1	/	.	?	/	.	/
O=C(Cn1c(C(=O)NCc2ccco2)cc2sccc21)c1ccccc1	.	/	/	24.1	/	.
Cc1ccc2c(=O)cc(C(=O)Nc3sc4c(c3C(=O)NCc3ccco3)CCC4)oc2c1C	?	.	.	/	.	/
Cc1csc(NC(=O)c2ccc[nH]c2=O)n1	/	/	/	36	/	/
O=C(Nc1ccccc1)Oc1ccc[nH]c1=O	/	/	/	21	/	.
SMILES	Marburg entry inh	Vaccinia Venus	Lassa entry inh	CHX counter	VACV mCherry inh	Shiga inhibitor
COC(=O)c1ccccc1-c1cc(C)cc2c1OC(CNC(=O)c1cnc(C)cn1)C2 (stereo unspecified)	/	.	/	/	.	/
NC(=S)N/N=C/c1cccc(O)c1O	?	.	?	.	8.91µM	.
O=C(NC1=NCCS1)c1ccccc1Cl	?	.	?	8.2	.	.
COc1ccc2nc(NCc3ccc(OC)c(OC)c3OC)sc2c1	.	.	.	/	?	/
Cc1nnc(N2C(=O)C(=O)/C(=C(\O)c3ccc4c(c3)CC(C)O4)C2c2ccccc2)s1 (stereo unspecified)	.	.	?	25	.	50
NC(=O)N/N=C\c1cc(Br)ccc1O	.	.	.	.	.	.
COc1ccccc1/C=C/c1nc2ccccc2[nH]1	/	.	/	/	.	/
COC(=O)c1ccc(-c2cc(CC3(C(=O)OC)CCN(C(=O)OC(C)(C)C)CC3)on2)cc1	/	.	/	.	.	.
C#CCNC(=O)C[C@@H]1C[C@@]2(C(=O)OCC)CCC=C2N(Cc2ccc3c(c2)OCO3)C1=O	/	.	/	/	.	/
CC(C)(C)c1ccc(OCC(=O)N2CCCCCC2)c(Br)c1	.	.	?	43	.	120
CC(=O)Nc1ccc(Oc2sc(C(=O)c3ccccc3)c(N)c2C#N)cc1	?	?	0.891µM	.	/	.
COc1cccc(NC(=O)C2CCN(C(=O)N3CC(C)Oc4ccccc43)CC2)c1 (stereo unspecified)	/	.	.	/	.	/
CCCc1cc(=O)oc2c3c(c4c(c12)OC(C)(C)C=C4)OC(C)C(C)C3O (stereo unspecified)	/	?	/	.	11µM	.
Brc1ccc(-c2nnc(-c3cccc(Br)c3)o2)cc1	?	.	.	.	/	.
CCc1ccccc1NC(=O)c1ccc(S(=O)(=O)NCC2CCCO2)cc1 (stereo unspecified)	.	.	.	.	.	.
NC(=O)N/N=C/c1cn(-c2ccccc2)nc1-c1cccnc1	/	/	/	.	/	.
Cn1c(=N)n(CC(=O)c2ccc(F)cc2)c2ccccc21	?	.	?	37	.	68
CN(C)c1ccc(/C=N/NC(=O)c2cccc(C(=O)N/N=C/c3ccc(N(C)C)cc3)n2)cc1	?	.	.	.	.	.
O=C(NCCc1ccccc1)c1cc(Sc2cccc(Cl)c2)nc2ccccc12	/	.	.	/	.	/
COc1cc2c(cc1OC)[C@@H]1O[C@](CCCCN3C(=O)c4ccccc4C3=O)(C2)Oc2c1c(=O)oc1ccccc21	.	/	/	/	/	/
O=C(C=Cc1ccc(Cl)s1)c1ccc(Cl)s1	.	.	.	/	.	/
CCOc1cccc(C(=O)NC(=S)Nc2ccccc2)c1	?	.	?	104	.	141
CN(C)c1ccnc2sc3c(=O)n(-c4ccccc4)cnc3c12	?	/	?	12	/	.
C=CC[C@@H](CC(=O)N[C@@H](CO)Cc1ccccc1)C(=O)N[C@H](COC(=O)[C@@H](CC=C)CC(=O)OC(C)(C)C)Cc1c[nH]c2ccccc12	/	11µM	/	/	?	/
CCCSc1cc(N2CCCC2)nc(-c2ccccc2)n1	.	.	.	.	/	.
SMILES	Marburg entry inh	Vaccinia Venus	Lassa entry inh	CHX counter	VACV mCherry inh	Shiga inhibitor
CC/C(=N\NC(=O)c1ccc(N(C)C)cc1)c1ccccc1	.	.	.	.	.	32.8
O=C(c1ccc(N2CCC(NCCCn3ncc4ccccc43)CC2)cc1)N1CCc2ccccc2C1	/	.	/	/	.	/
O=C(N/N=C/c1ccc(OC(=O)c2ccccc2Cl)cc1)c1cc(O)cc(O)c1	.	.	.	.	.	.
COc1ccccc1C(=O)N/N=C/c1cnc2ccccc2n1	.	.	?	59	.	125
CC(=O)Nc1ccc(NC(=O)c2ccc(C)c(S(=O)(=O)Nc3cccc(C)c3)c2)cc1	6.3µM	.	.	.	.	.
O=C(COc1ccc(S(=O)(=O)N2CCCC2)cc1)Nc1ccc2c(c1)OCCO2	?	.	?	24.1	.	44.3
CCn1c(=N)n(CC(=O)c2ccc(OC)cc2)c2ccccc21	10µM	?	?	.	/	.
COc1cccc(CNC(=O)c2cc3c(=O)oc4ccc(C)cc4c3s2)c1	.	.	.	/	?	/
O=C(CCc1ccc(S(=O)(=O)NC2CCCCC2)cc1)NCc1ccccn1	.	.	.	44	.	98
CN1CCN(S(=O)(=O)c2cccc(C(=O)Nc3ccccc3N3CCOCC3)c2)CC1	/	/	/	.	/	.
COc1cccc(-c2nc(CS(=O)(=O)CC(=O)Nc3ccc(C)c(Cl)c3)c(C)o2)c1	?	.	.	/	.	/
CN(C)S(=O)(=O)N1CCC(Oc2ccc(C(=O)NC3Cc4ccccc4C3)cc2)CC1	/	/	/	22	/	106
Oc1ccc(Br)cc1/C=N/Nc1nc(N2CCCCC2)nc(N2CCOCC2)n1	2.51µM	.	.	.	.	.

High-throughput results as filed in PubChem.
